Results filed as inconclusive are left out. The source made the active and inactive calls. How the source made its calls, unless noted: active means hit-call score of the fitted dose curve at least 0.9, where 1 is the maximum; inactive means score below 0.9.

Experiment [1] can be described thus: ATG_NFI_CIS: Attagene CIS-FACTORIAL HepG2 Assay for human Nuclear Factor I (NFI) (AID 2282989). The settings on record: HepG2 cis-regulatory reporter, NFI response element transcription; actives raise or lower the signal. The procedure, abridged: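 HepG2, transient MRTU, 24 h exposure; RNA→cDNA→PCR→FAM label→HpaI→CE fluorescence. Bidirectional fit, DMSO = baseline.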

Experiment [2] has as its target Myc proto-oncogene protein (Homo sapiens) (UniProt P01106). The experiment can be described thus: ATG_Myc_CIS: Attagene CIS-FACTORIAL HepG2 Assay for human Myelocytomatosis (Myc) Proto-Oncogene Transcription Factor (AID 2282990). The conditions noted are these: HepG2, Attagene cis-reporter transcription factor activity; actives raise or lower the signal. The method, boiled down: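 Cells of the HepG2 human liver line bear multiple cis-driven reporter transcription units. Reporter mRNA after 24 h exposure is reverse-transcribed, amplified, labelled and resolved by capillary electrophoresis, with gain- or loss-of-signal fitting relative to DMSO.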

Experiment [3] can be described thus: ATG_NF_kB_CIS: Attagene CIS-FACTORIAL HepG2 Assay for human Nuclear Factor Kappa B (NF-kB) (AID 2282991). The settings on record: HepG2 Attagene cis-factorial NF-kB reporter mRNA; actives raise or lower the signal. The procedure, abridged:
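HepG2, transient multi-reporter transfection, cis promoter elements (endogenous TFs). 24 h exposure. Total RNA → RT → PCR → 6-FAM label → HpaI → CE. Gain/loss vs DMSO.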

The nature of experiment [4]: ATG_NRF2_ARE_CIS: Attagene CIS-FACTORIAL HepG2 Assay for human Nuclear Factor Erythroid 2 Related Factor 2 (NFR2) response to Antioxidant Response Elements (ARE) (AID 2282992).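 On AC50: reporter mRNA level measured by RT-PCR and capillary electrophoresis fluorescence.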 The conditions noted are these: HepG2 Attagene ARE/NRF2 reporter, transcription factor activity; actives raise or lower the signal. The procedure, abridged: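 Multiplexed reporter mRNA profiling in HepG2 after a 24 h chemical exposure. Curves fitted in both directions relative to DMSO negative control.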

The nature of experiment [5]: ATG_Oct_MLP_CIS: Attagene CIS-FACTORIAL HepG2 Assay for human Octamer-Binding Transcription Factor (Oct) (AID 2282993). The conditions noted are these: HepG2 Attagene cis-factorial Oct reporter, mRNA; actives raise or lower the signal. The procedure, abridged: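 Multiplexed cis-reporter assay in human liver HepG2 cells, 24 h incubation. Reporter RNA amplified and labelled, then resolved by capillary electrophoresis; DMSO serves as negative control and baseline.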

Experiment [6] has as its target Cellular tumor antigen p53 (Homo sapiens) (UniProt P04637). The experiment can be described thus: ATG_p53_CIS: Attagene CIS-FACTORIAL HepG2 Assay for human p53 Transcription Factor (AID 2282994). The conditions noted are these: HepG2 p53 cis-element reporter, Attagene mRNA; actives raise or lower the signal. The method, boiled down: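 Multiplexed reporter mRNA assay in human HepG2 liver cells; cis-regulated units report endogenous factor activity. Values come from bidirectional curve fitting against DMSO negative control after 24 h treatment.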

Experiment [7] can be described thus: BSK_3C_TissueFactor: BioMAP Diversity Plus: 3C Assay for Tissue Factor Biomarker Activity (AID 2282997). The conditions noted are these: BioMAP 3C HUVEC, tissue factor biomarker readout; actives raise or lower the signal. The method, boiled down:
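Endothelial monolayers (human umbilical vein, primary) are dosed, incubated 24 h, and assayed for Tissue Factor by ELISA; DMSO serves as negative control for bidirectional fitting.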

Experiment [8] in a line: BSK_3C_uPAR: BioMAP Diversity Plus: 3C Assay for Urokinase-type plasminogen activator receptor (uPAR) Biomarker Activity (AID 2282998). The conditions noted are these: BioMAP 3C HUVEC, uPAR biomarker ELISA; actives raise or lower the signal. The method, boiled down:
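Dose primary human umbilical vein endothelial cells, incubate 24 h, measure cell-surface uPAR by ELISA, then fit the signal in both directions against the DMSO negative control.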

The nature of experiment [9]: BSK_3C_VCAM1: BioMAP Diversity Plus: 3C Assay for Vascular cell adhesion molecule 1 (VCAM1) Biomarker Activity (AID 2282999). The settings on record: BioMAP 3C HUVEC, VCAM1 ELISA, cytokine-stimulated; actives raise or lower the signal. The procedure, abridged: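 Endothelial cells from human umbilical vein are treated with test chemical. At 24 h, VCAM-1 is measured by ELISA, and responses in either direction are fitted relative to DMSO.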
A general note: An ELISA detects its analyte on a solid surface through an enzyme-linked reagent.

A short description of experiment [10]: BSK_4H_Eotaxin3: BioMAP Diversity Plus: 4H Assay for Eotaxin 3 Biomarker Activity (AID 2283000). The settings on record: primary human endothelial cells (HUVEC); actives raise or lower the signal. The procedure, abridged:
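ELISA quantitation of CCL26 (Eotaxin-3) protein from chemically dosed human vascular endothelial cells at 24 h; increases and decreases both scored relative to DMSO-treated baseline.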

For experiment [11], the target named is human Peroxisome Proliferator-activated Receptor alpha (PPARa), PPARA (gene 5465) (UniProt Q07869). The experiment can be described thus: ATG_PPARa_TRANS: Attagene TRANS-FACTORIAL HepG2 Assay for human Peroxisome Proliferator-activated Receptor alpha (PPARa) (AID 2283001; active means hit-call score of the fitted dose curve at least 0.9, where 1 is the maximum;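 on AC50: potency for gain of reporter signal over DMSO so agonist or activator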). The method, boiled down:
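Read-out is fluorescence of reporter cDNA fragments resolved by capillary electrophoresis after RT-PCR. Human HepG2 liver cells carried transfected PPARa-Gal4 chimera and GAL4-UAS reporter units, treated 24 h; activity scored as increase over DMSO.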

Read-out in experiment [12]: Intercellular Adhesion Molecule 1 (ICAM1), ICAM1 (gene 3383)
The experiment can be described thus: BSK_3C_ICAM1: BioMAP Diversity Plus: 3C Assay for Intercellular Adhesion Molecule 1 (ICAM1) Biomarker Activity (AID 2283003). The settings on record: primary human endothelial cells (HUVEC); actives raise or lower the signal. The procedure, abridged:
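ICAM-1 levels measured by ELISA after HUVEC cultures in the 3C system had been dosed for 24 h. Gain or loss of signal relative to DMSO was fitted in both directions.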

Experiment [13] in a line: BSK_3C_Proliferation: Cell Proliferation Assessment in the BioMAP Diversity Plus: 3C Assay (AID 2283006).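 Further: potency may reflect either rise or fall in cell number versus DMSO.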 The conditions noted are these: primary human endothelial cells (HUVEC). The method, boiled down: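 Read-out is total protein by SRB absorbance at 560 nm, taken as a proxy for relative cell number. Primary human umbilical vein endothelium cultured below confluence was dosed for 48 h, TCA-fixed and SRB-stained; curves were fitted bidirectionally versus DMSO.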

The target in experiment [14] is Nuclear receptor subfamily 1 group I member 2 (Homo sapiens) (UniProt O75469). The experiment can be described thus: ATG_PXR_TRANS: Attagene TRANS-FACTORIAL HepG2 Assay for human Pregnane X Receptor (PXR) (AID 2283008; active means hit-call score of the fitted dose curve at least 0.9, where 1 is the maximum). The method, boiled down: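 Measures mRNA induction of a GAL4-UAS-driven reporter in human HepG2 cells transiently expressing PXR fused to Gal4, following 24 h treatment. DMSO served as negative control and baseline.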
Chain of Nuclear receptor subfamily 1 group I member 2 (Homo sapiens) (O75469 whole entry, looked up, the tested form may be a part): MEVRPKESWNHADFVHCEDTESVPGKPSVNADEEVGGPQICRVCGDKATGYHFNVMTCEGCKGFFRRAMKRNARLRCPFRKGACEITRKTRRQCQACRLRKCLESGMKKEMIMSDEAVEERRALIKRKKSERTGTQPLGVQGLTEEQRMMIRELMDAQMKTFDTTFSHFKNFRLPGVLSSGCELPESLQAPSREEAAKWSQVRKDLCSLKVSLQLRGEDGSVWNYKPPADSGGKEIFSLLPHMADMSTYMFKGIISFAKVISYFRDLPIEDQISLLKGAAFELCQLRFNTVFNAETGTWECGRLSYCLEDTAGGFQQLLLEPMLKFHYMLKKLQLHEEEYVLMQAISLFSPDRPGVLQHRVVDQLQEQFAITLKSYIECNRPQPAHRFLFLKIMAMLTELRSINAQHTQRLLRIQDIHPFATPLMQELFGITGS

The target in experiment [15] is human RAR-related Orphan Receptor beta (RORb), RORB (gene 6096) (UniProt Q92753). The experiment can be described thus: ATG_RORb_TRANS: Attagene TRANS-FACTORIAL HepG2 Assay for human RAR-related Orphan Receptor beta (RORb) (AID 2283010; active means hit-call score of the fitted dose curve at least 0.9, where 1 is the maximum). The method, boiled down: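 Readout is reporter-gene mRNA induction, detected as fluorescence after RT-PCR and capillary electrophoresis, fitted for gain of signal against DMSO controls. Transiently transfected HepG2 liver cells carrying GAL4-UAS reporter constructs were treated for 24 hours.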
Chain of human RAR-related Orphan Receptor beta (RORb), RORB (gene 6096) (Q92753 whole entry, looked up, the tested form may be a part): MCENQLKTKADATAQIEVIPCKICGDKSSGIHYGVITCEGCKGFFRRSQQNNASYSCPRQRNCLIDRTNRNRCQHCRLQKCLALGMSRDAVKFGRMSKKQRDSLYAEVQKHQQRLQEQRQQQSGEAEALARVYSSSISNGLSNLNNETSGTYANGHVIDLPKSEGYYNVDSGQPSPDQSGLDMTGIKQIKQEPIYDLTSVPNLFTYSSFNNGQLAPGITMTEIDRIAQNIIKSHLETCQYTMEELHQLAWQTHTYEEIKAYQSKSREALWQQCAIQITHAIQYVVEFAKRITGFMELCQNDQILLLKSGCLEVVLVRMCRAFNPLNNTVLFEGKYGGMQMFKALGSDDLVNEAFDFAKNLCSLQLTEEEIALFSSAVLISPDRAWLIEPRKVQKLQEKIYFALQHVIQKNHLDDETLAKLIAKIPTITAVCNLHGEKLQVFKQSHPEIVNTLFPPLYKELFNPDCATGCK

For experiment [16], the target named is human Peroxisome Proliferator-activated Receptor delta (PPARd), PPARD (gene 5467) (UniProt Q03181). The experiment can be described thus: ATG_PPARd_TRANS: Attagene TRANS-FACTORIAL HepG2 Assay for human Peroxisome Proliferator-activated Receptor delta (PPARd) (AID 2283002; active means hit-call score of the fitted dose curve at least 0.9, where 1 is the maximum). The procedure, abridged: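 Cell-based TRANS reporter: HepG2, transient MRTU transfection, 24 h exposure. Readout = reporter mRNA (RT-PCR/CE, 6-FAM). Gain-of-signal fit vs DMSO control.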
Chain of human Peroxisome Proliferator-activated Receptor delta (PPARd), PPARD (gene 5467) (Q03181 whole entry, looked up): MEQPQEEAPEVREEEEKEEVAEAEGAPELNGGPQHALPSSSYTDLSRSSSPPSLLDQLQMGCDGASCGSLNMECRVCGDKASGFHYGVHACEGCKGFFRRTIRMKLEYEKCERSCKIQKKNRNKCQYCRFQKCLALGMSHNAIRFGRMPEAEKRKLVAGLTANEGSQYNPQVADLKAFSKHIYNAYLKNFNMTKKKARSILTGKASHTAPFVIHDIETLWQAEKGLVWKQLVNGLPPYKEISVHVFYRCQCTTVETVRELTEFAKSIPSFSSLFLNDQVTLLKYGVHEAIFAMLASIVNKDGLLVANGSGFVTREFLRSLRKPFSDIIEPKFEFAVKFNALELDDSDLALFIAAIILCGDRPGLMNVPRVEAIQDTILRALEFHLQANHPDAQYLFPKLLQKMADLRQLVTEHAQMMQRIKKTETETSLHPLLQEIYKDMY

In experiment [17] the target is human Retinoic Acid Receptor beta (RARb), RARB (gene 5915) (UniProt P10826). The experiment can be described thus: ATG_RARb_TRANS: Attagene TRANS-FACTORIAL HepG2 Assay for human Retinoic Acid Receptor beta (AID 2283004; active means hit-call score of the fitted dose curve at least 0.9, where 1 is the maximum). The procedure, abridged: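 Fluorescent capillary-electrophoresis detection of GAL4-UAS reporter mRNA defines the endpoint, with induction over DMSO-treated wells scored as activity. Transiently transfected human hepatoma HepG2 cells expressing exogenous NR–Gal4 proteins are exposed to test chemicals for 24 h.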
Chain of human Retinoic Acid Receptor beta (RARb), RARB (gene 5915) (P10826 whole entry, looked up, the tested form may be a part): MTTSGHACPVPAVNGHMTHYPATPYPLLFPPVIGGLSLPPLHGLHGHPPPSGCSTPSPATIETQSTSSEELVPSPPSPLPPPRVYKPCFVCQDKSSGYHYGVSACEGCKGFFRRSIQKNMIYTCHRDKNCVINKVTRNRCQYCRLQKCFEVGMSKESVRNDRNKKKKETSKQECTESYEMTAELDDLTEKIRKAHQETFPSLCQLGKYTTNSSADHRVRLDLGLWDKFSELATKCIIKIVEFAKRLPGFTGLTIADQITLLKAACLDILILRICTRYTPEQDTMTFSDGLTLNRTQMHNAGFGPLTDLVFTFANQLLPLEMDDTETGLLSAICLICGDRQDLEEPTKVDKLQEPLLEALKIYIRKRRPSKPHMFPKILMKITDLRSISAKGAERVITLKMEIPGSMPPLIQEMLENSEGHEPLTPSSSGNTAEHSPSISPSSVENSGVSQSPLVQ

In experiment [18] the target is Retinoic acid receptor alpha (Homo sapiens) (UniProt P10276). The experiment can be described thus: ATG_RARa_TRANS: Attagene TRANS-FACTORIAL HepG2 Assay for human Retinoic Acid Receptor alpha (RARa) (AID 2283005; active means hit-call score of the fitted dose curve at least 0.9, where 1 is the maximum). The procedure, abridged: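 Reporter transcripts, measured by RT-PCR with fluorescent labeling and capillary electrophoresis after 24 h dosing, reflect activity of an exogenous human RARa–GAL4 fusion in transiently transfected HepG2. Fitted for increase relative to DMSO.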
Chain of Retinoic acid receptor alpha (Homo sapiens) (P10276 whole entry, looked up, the tested form may be a part): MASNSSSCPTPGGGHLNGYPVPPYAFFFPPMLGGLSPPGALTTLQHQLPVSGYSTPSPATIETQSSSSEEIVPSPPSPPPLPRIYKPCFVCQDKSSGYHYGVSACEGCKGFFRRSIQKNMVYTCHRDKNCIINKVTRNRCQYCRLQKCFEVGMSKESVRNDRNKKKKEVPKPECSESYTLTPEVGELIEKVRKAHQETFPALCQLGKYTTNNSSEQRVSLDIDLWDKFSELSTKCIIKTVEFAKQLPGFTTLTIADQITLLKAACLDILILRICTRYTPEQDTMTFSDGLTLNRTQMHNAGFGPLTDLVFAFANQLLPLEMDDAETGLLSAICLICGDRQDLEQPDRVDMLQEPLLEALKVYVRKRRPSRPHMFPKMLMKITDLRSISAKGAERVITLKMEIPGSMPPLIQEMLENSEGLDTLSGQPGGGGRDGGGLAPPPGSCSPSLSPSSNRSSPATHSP

Experiment [19] concerns the target Peroxisome proliferator-activated receptor gamma (Homo sapiens) (UniProt P37231). The experiment can be described thus: ATG_PPARg_TRANS: Attagene TRANS-FACTORIAL HepG2 Assay for human Peroxisome Proliferator-activated Receptor-gamma (PPARg) (AID 2283007; active means hit-call score of the fitted dose curve at least 0.9, where 1 is the maximum). The method, boiled down:
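Multiplexed reporter transcription units in HepG2, 24 h dosing, reporter transcripts quantified by fluorescent RT-PCR and capillary electrophoresis. Increase over DMSO scored.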

The target of experiment [20] is human Retinoic Acid Receptor gamma (RARg), RARG (gene 5916) (UniProt P13631). The experiment can be described thus: ATG_RARg_TRANS: Attagene TRANS-FACTORIAL HepG2 Assay for human Retinoic Acid Receptor gamma (RARg) (AID 2283009; active means hit-call score of the fitted dose curve at least 0.9, where 1 is the maximum). The method, boiled down:
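Transient transfection of HepG2 with multi-reporter constructs, then 24 h chemical treatment. Total RNA isolated, reverse-transcribed, PCR-amplified, fluorescently labelled and resolved by capillary electrophoresis; activity scored as mRNA induction versus DMSO.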

Chain of Cellular tumor antigen p53 (Homo sapiens) (P04637 whole entry, looked up): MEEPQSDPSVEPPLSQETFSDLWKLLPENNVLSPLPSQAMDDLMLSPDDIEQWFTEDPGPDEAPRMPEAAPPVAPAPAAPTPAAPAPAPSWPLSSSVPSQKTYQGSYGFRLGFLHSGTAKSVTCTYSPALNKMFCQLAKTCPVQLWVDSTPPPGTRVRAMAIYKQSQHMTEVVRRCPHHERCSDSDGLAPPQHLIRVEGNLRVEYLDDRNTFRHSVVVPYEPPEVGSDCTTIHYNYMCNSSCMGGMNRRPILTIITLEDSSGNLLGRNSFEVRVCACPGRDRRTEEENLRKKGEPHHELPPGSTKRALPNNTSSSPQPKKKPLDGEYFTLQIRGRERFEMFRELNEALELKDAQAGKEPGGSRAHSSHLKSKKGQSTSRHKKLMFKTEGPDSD
Chain of human Peroxisome Proliferator-activated Receptor alpha (PPARa), PPARA (gene 5465) (Q07869 whole entry, looked up, the tested form may be a part): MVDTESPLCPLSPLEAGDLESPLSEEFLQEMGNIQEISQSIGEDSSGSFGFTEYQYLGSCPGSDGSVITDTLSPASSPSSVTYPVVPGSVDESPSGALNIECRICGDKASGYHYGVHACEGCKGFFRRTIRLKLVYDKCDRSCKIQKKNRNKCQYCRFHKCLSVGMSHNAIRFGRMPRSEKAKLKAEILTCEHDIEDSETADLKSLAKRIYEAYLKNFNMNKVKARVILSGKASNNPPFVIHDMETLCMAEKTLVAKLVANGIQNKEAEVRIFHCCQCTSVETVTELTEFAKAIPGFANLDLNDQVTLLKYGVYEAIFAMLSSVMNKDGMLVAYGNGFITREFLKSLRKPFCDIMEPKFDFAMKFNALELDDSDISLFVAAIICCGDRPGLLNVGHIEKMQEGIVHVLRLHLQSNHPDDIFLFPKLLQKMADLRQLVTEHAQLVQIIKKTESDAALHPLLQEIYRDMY
Chain of Myc proto-oncogene protein (Homo sapiens) (P01106 whole entry, looked up): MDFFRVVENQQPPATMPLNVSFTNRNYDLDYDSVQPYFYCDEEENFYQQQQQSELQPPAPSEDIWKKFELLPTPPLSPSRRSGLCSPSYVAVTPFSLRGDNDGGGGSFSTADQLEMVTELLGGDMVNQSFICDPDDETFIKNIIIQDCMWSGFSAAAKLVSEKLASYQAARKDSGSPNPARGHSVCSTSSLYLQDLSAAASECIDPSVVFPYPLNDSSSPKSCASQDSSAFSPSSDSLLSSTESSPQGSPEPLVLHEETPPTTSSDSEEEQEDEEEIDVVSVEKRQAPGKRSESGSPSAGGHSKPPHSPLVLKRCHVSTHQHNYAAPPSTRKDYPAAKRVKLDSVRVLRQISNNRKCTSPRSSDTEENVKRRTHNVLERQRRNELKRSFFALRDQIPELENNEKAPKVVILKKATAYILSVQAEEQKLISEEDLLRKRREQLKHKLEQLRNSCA
Chain of Peroxisome proliferator-activated receptor gamma (Homo sapiens) (P37231 whole entry, looked up): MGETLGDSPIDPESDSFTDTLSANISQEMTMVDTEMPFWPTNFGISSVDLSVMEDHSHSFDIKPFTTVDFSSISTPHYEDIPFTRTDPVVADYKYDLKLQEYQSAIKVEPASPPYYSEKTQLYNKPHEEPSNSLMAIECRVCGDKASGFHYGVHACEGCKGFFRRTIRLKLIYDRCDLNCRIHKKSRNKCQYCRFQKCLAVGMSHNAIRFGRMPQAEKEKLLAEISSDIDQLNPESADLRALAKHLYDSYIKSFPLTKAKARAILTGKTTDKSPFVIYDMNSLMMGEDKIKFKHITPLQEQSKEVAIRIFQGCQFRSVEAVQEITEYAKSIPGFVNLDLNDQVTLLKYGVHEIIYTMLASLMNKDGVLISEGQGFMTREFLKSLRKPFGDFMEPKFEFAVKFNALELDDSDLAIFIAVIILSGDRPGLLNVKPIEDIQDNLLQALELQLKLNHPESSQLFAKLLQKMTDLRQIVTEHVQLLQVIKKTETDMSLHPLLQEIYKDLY
Chain of human Retinoic Acid Receptor gamma (RARg), RARG (gene 5916) (P13631 whole entry, looked up): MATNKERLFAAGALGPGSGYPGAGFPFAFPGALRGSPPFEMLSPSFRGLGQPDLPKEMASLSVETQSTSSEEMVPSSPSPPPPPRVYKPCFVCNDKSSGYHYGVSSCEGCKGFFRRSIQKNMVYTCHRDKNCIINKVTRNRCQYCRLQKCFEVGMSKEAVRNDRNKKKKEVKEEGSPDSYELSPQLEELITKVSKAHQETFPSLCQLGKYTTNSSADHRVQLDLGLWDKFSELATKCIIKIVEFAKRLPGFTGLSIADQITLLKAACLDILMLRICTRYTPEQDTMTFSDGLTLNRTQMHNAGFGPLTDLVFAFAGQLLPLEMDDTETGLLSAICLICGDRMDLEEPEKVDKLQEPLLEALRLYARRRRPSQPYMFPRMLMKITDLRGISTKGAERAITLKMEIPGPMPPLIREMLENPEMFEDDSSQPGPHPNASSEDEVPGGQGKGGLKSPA

Turning to `C=CC(=O)OCC(Br)CBr` (centres undefined), the AC50 (usually the concentration giving half of the maximal activity seen) in [1] was 163 µM (active); in experiment [3] it was 56.6 µM (active); in experiment [4] it was 24.8 µM (active); in experiment [6], 165 µM (active); in experiment [7], 20 µM (active); in [8], 34.2 µM (active). Also, the AC50 is 18.4 µM (active) in experiment [9]; 20 µM (active) in [10]; 144 µM (active) in experiment [11]; 30.1 µM (active) in [12]; 9.42 µM (active) in experiment [13]; 100 µM (active) in experiment [14]. Further, the molecule was called inactive in experiment [2], in [5] and in experiment [15].
Regarding `C(=CC=Nc1ccccc1)C=CNc1ccccc1`, the molecule was classed as inactive in [1], in [2], in [3], in [5], in experiment [6] and in experiment [11]. The molecule was called inactive in experiment [16], in experiment [17], in experiment [18], in [19] and in [20]. Besides, the AC50 in [4] was 49.4 µM (active).
For the molecule `O=C(Cl)c1cc(C(=O)Cl)cc(C(=O)Cl)c1`, the molecule was called inactive in [1], in [2], in [3], in experiment [5], in experiment [6] and in experiment [16]. Further, in experiment [19], the outcome was inactive. The AC50 in [4] is 158 µM (active); in [7] it was 12.2 µM (active); in experiment [8], 10.2 µM (active); in experiment [9] it was 12.7 µM (active); in experiment [10], 25.8 µM (active); in experiment [12] it was 12.7 µM (active). For the same molecule, the AC50 in experiment [13] is 6.87 µM (active).
As for `CCOC(=O)[C@H](C)O`, the call in experiment [1], in experiment [2], in experiment [3], in [5], in experiment [6] and in experiment [11] was inactive. In addition, the call in [16], in experiment [18], in experiment [14] and in [20] was inactive. Moreover, the AC50 in experiment [4] was 26.7 µM (active).
On to `N=c1ccn2c(n1)O[C@H]1[C@H](O)[C@@H](CO)O[C@H]12`, for which the molecule was classed as inactive in experiment [1], in experiment [2], in experiment [3], in experiment [4], in experiment [5] and in experiment [6]. In [11], the call was inactive.
